The values that follow come from PubChem BioAssay (NCATS).

Test [1] can be described thus: Confirmatory screen GU Rhodamine qHTS for Zika virus inhibitors qHTS (AID 1347157). Note: potency is the fitted concentration of half-maximal effect; nearly all actives have a fitted effect of over 70% in size. The note with it: purified enzyme assay, Rhodamine110 substrate fluorescence, 15 min. Summed up: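 Enzyme 25 nM in Tris-HCl pH 8.0 + 0.01% Tween 20; compounds up to 114 microM, 15 min RT dark; + Rhod110 substrate 1.5 microM; read t0 and 15 min; delta fluorescence → % inhibition → 4-parameter Hill fit.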
For orientation: In qHTS, concentration-response curves come from the screen itself.

Test [2] has as its system Zika virus NS2B-NS3 protease (unlinked complex). In words: Primary screen GU Rhodamine qHTS for Zika virus inhibitors: Unlinked NS2B-NS3 protease assay (AID 1347159). Note: nearly all actives have a fitted effect of over 60% in size. Note: potency is the fitted concentration of half-maximal effect. The note with it: Recombinant ZIKV NS2B-NS3 protease, Rhodamine110 substrate fluorescence; series mostly up to 107 µM. Summed up:
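Unlinked NS2B/NS3, 25 nM; Rhod110 peptide, 1.5 microM; compounds, up to 114 microM. Reaction run 15 min at RT in 10 mM Tris-HCl pH 8.0, 0.01% Tween 20; kinetic fluorescence change fitted with a 4-parameter Hill model.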

The nature of test [3]: Confirmatory screen NINDS Rhodamine qHTS for Zika virus inhibitors (AID 1347161). Note: potency is the fitted concentration of half-maximal effect; nearly all actives have a fitted effect of over 60% in size. The note with it: purified enzyme assay, Rhodamine110 substrate fluorescence, 15 min. The method in brief:
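Each compound, titrated, sat 15 min with 25 nM linked protease before 1.5 microM Rhodamine110 substrate went in. Fluorescence gain over the next 15 min, in pH 8.0 Tris with Tween 20, gave Hill-fitted curves.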

Test [4] relates to Zika virus NS2B-NS3 protease (linked construct). In words: Primary screen NINDS Rhodamine qHTS for Zika virus inhibitors (AID 1347160). Note: nearly all actives have a fitted effect of over 55% in size. Note: potency is the fitted concentration of half-maximal effect. The following applies: purified NS2B-NS3 protease, Rhodamine110 substrate fluorescence; series mostly up to 57.1 µM. Summed up: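 Single-chain NS2B-NS3 protease, 25 nM, pH 8.0; compounds preincubated 15 min. Activity: Rhodamine110 release from 1.5 microM substrate over 15 min, room temperature, data fitted to 4-parameter Hill.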

The target of another test is Furin (Homo sapiens) (UniProt P09958). In words: Furin counterscreen qHTS for Zika virus inhibitors (AID 1347149). Note: nearly all actives have a fitted effect of over 70% in size. Note: potency is the fitted concentration of half-maximal effect. The following applies: furin enzymatic counterscreen, fluorogenic substrate; series mostly up to 114 µM. Summed up: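 Counterscreen measures cleavage of 2 microM BOC-RVRR-AMC, below its ~15 microM Km, by 5 nM full-length human furin at pH 7.0 after a 15-min compound preincubation. Inhibition derives from the 15-min fluorescence increase at 37C.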
Sequence of Furin (Homo sapiens) (P09958 whole entry, looked up): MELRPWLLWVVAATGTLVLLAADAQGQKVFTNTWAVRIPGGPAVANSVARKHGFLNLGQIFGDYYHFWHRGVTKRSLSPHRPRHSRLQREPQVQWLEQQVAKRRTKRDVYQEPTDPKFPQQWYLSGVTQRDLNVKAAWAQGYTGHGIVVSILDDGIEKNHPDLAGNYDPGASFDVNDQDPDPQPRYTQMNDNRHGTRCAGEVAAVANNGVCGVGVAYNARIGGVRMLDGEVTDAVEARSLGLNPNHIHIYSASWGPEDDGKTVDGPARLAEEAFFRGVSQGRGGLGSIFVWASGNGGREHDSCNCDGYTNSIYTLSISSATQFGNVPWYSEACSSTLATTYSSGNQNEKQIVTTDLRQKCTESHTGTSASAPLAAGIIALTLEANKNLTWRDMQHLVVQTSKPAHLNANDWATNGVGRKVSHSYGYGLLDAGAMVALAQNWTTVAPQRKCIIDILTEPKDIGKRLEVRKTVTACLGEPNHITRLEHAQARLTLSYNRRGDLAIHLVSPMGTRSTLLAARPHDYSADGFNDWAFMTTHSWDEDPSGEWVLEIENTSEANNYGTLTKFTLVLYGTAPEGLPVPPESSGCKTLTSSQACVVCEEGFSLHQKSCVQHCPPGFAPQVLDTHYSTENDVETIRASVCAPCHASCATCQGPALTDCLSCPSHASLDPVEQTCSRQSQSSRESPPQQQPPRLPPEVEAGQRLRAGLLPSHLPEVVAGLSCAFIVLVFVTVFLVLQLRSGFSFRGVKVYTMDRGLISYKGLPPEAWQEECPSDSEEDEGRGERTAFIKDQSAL
A general note: Counterscreens check selectivity or assay interference.

For test [5], the system named is Zika virus NS2B-NS3 protease (linked construct). In words: Confirmatory screen NINDS AMC qHTS for Zika virus inhibitors (AID 1347152). Note: nearly all actives have a fitted effect of over 70% in size. Note: potency is the fitted concentration of half-maximal effect. The note with it: Purified linked NS2B-NS3, AMC substrate fluorescence; series mostly up to 56.6 µM. Summed up:
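Linked NS2B-NS3 protease, 1 nM, in 10 mM Tris-HCl pH 8.0, 0.01% Tween 20; compounds preincubated 15 min at room temperature. Nle-KRR-AMC 10 microM (Km 18.3 µM); 15-min fluorescence change (340/450 nm) fitted to 4-parameter Hill.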

Test [6] relates to Zika virus NS2B-NS3 protease (linked). In words: 384 well plate NINDS AMC confirmatory qHTS for Zika virus inhibitors (AID 1347163). Note: nearly all actives have a fitted effect of over 50% in size. Note: potency is the fitted concentration of half-maximal effect. The note with it: Recombinant NS2B-NS3 protease, Ac-VKTGKR-AMC fluorescence; series mostly up to 100 µM. Summed up:
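Fluorescence at 355/460 nm was read after 25 minutes of cleavage of 30 microM Ac-VKTGKR-AMC at room temperature, in the dark. Before substrate addition, compounds (up to 1 mM final) sat ~15 minutes with 5, 30 or 60 nM linked protease. Signals were normalized to no-enzyme and no-inhibitor wells.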

The subject of test [7] is Zika virus NS2B-NS3 protease (linked construct). Briefly: 384 well plate NINDS Rhodamine confirmatory qHTS for Zika virus inhibitors (AID 1347164).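 Note: fluorescence from protease cleavage of Ac-LKRR-rhodamine 110 substrate; potency is the fitted concentration of half-maximal effect; nearly all actives have a fitted effect of over 65% in size.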 The note with it: rhodamine-110 peptide substrate fluorescence; series mostly up to 100 µM. Summed up:
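Linked NS2B-NS3 protease (final 5, 30 or 60 nM) preincubated ~15 minutes with compounds, then 10 microM Ac-LKRR-Rhodamine 110 added. Fluorescence (485/538 nm) read after 25 minutes at room temperature, normalized to no-enzyme and no-inhibitor controls.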

Test [8] is described as follows: HepG2 cells viability qHTS for Zika virus inhibitors (AID 1347168). Note: % is set by controls: 0 for no effect and ±100 for the full control effect. The note with it: Zika counter-screen; series mostly up to 45.9 µM. The method in brief: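 To flag cytotoxic protease inhibitors, viability is measured by ATP-dependent luminescence (CellTiter Glo) after cells attached overnight receive compound for 24 to 48 hours in DMEM with 4% FBS.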
Test [9] relates to Zika virus NS2B-NS3 protease. Briefly: Primary screen GU AMC qHTS for Zika virus inhibitors (AID 1347154).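 Note: 0% = no-inhibitor control and -100% = no-enzyme control; nearly all actives have a fitted effect of over 70% in size.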 The following applies: Zika NS2B-NS3 unlinked protease, AMC fluorogenic substrate; series mostly up to 54.1 µM. Summed up:
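Unlinked Zika NS2B hydrophilic domain/NS3 protease domain noncovalent complex (25 nM final) in 10 mM Tris-HCl pH 8.0, 0.01% Tween 20, with AMC peptide substrate. Fluorescence (ex 340, em 450 nm) change over 15 min, room temperature; percent inhibition fitted to 4-parameter Hill equation.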

The subject of test [10] is Zika virus NS2B-NS3 protease (unlinked complex). In words: Confirmatory screen GU AMC qHTS for Zika virus inhibitors (AID 1347153). The note with it: Recombinant NS2B-NS3 protease, AMC substrate fluorescence. Summed up:
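Unlinked enzyme 25 nM, Tris pH 8.0/0.01% Tween 20; cpd 15 min RT, dark; + AMC substrate 10 µM (Km 18.3 µM); 340/450 nm read at t0 and 15 min; % inhibition → 4-param fit.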

A short description of test [11]: ZIKV-mCherry secondary qHTS for Zika virus inhibitors (AID 1347158). Note: top concentration of the series differs between compounds. The following applies: Vero cells, ZIKV-mCherry infection imaging, 48-72 h; series mostly up to 49.2 µM. Summed up: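 Compounds were tested in Vero monkey kidney cells infected with recombinant mCherry-expressing Zika virus at MOI 1 for 48-72 h at 37 °C. Fixed cells were nuclear-stained and imaged, and infection rate was taken as the fraction of mCherry-positive cells.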

Values joined by “and” are separate entries in the source; they are usually repeats but may differ in a detail not shown here. Equal entries are not always repeated. Records with an inconclusive call do not appear. A number with no mark means an inactive call. Active and inactive are the calls of the source. Calls come from the whole dose curve; as a rule, active = well fitted curve in the direction sought with a large enough effect; inconclusive = small, poorly fitted or top-dose-only effect, or another doubt; inactive = no such curve, though single readings can be large; an effect the other way counts as inactive or inconclusive.

`CCCCS(=O)(=O)Nc1ncnc(OCCOc2ncc(Br)cn2)c1-c1ccc(Br)cc1`: the Potency was 22.1 µM (active) in [1] and 35 µM (active) in test [3]. Also, the Potency entry in [2] was “inactive”.

In the case of `OC[C@H]1O[C@@H](Oc2ccc(O)c3cccc(O)c23)[C@H](O)[C@@H](O)[C@@H]1O`, the values for the Potency in [1], in test [2] and in [3] were 4.85 µM (active), 10 µM (active) and 6.1 µM (active), respectively. Besides, the Potency entry in test [4] is “inactive”.

Consider `N#CC1C(=O)Nc2scc(-c3ccc(-c4ccccc4O)cc3)c2C1=O` (stereo not given), for which, in the test with Furin (Homo sapiens), the Potency result was “inactive”. For the same compound, the Potency in test [5] is 22.1 µM (active); in test [1] it was 3.93 µM (active); in test [2] it was 2.51 µM (active); in [4], 3.16 µM (active); in test [3], 2.48 µM (active); in [6], 6.31 µM (active). The Potency in test [7] is 12.6 µM (active). Also, the outcome in test [8] was inactive.

In the case of `CC1=C(/C=C/C(C)=C/C=C/C(C)=C/CO)C(C)(C)CCC1`, in test [9], the result was inactive.

For `O=C(O)c1cnn(-c2nc3cc(OC(F)(F)F)c(Cl)cc3[nH]2)c1`, the Potency is 90.2 µM (active) with Furin (Homo sapiens); 40.3 µM (active) in [5]; 32 µM (active) in [10]; 12.7 µM (active) in [1]; 5.01 µM (active) in [2]; 2 µM (active) in test [4]. Moreover, the Potency is 5.69 µM (active) in test [3] and 0.794 µM (active) in test [7]. In addition, the compound was classed as inactive in [11] and in test [8].

Regarding `Cc1nn(C)c(COc2ccc(N3CCN(S(=O)(=O)N(C)C)CC3)cc2)c1-c1cccc2c(CCCOc3cccc4ccccc34)c(C(=O)O)n(CCN3CCOCC3)c12`, the Potency in test [1] is 1.75 µM (active); in test [2], 4.47 µM (active); in [3], 1.56 µM (active). In addition, the Potency result in test [4] was “inactive”.

For `O=C(O)c1cc(O)c2cccc(O)c2c1O[C@@H]1O[C@H](CO)[C@@H](O)[C@H](O)[C@H]1O`, the Potency in the test with Furin (Homo sapiens) is 34.3 µM (active); in test [5], 30.6 µM (active); in [10], 30.6 µM (active); in test [1] it was 10.9 µM (active); in test [2], 10 µM (active); in [4], 5.01 µM (active). In addition, the Potency in test [3] was 2.73 µM (active); in test [7], 2.82 µM (active). The result in [11] and in test [8] was inactive. In addition, the Potency entry in test [6] is “inactive”.

For `CC(NC(=O)Cc1cc(F)cc(F)c1)C(=O)NC(C(=O)OC(C)(C)C)c1ccccc1` (stereo not given), the compound was called inactive in [9].

Regarding `CC(=O)O[C@@H]1C[C@]2(C)[C@@]3(CCC4[C@@]5(C)CC[C@H](O[C@@H]6O[C@H](C(=O)O)[C@@H](O)[C@H](O[C@@H]7O[C@H](CO)[C@H](O)[C@H](O)[C@H]7O[C@@H]7O[C@@H](C)[C@H](O)[C@@H](O)[C@H]7O[C@@H]7OC[C@](O)(CO)[C@H]7O)[C@H]6O[C@@H]6O[C@H](CO)[C@H](O)[C@H](O)[C@H]6O)C(C)(C)C5CC[C@]42C)O[C@@H](O)[C@]12C3CC(C)(C)[C@@H](OC(=O)/C=C/c1ccc(O)c(O)c1)[C@@H]2OC(=O)/C=C/c1ccccc1` (stereo not given in full), the Potency is 10.5 µM (active) in [5]; 7.42 µM (active) in [10]; 3.32 µM (active) in [1]; 3.16 µM (active) in test [2]; 2.46 µM (active) in test [4]; 1.66 µM (active) in [3]. Besides, the activity change, negative = cytotoxicity in [8] is 0.159% [at 8.96 µM].

Regarding `CCCC(=O)Nc1ncnc2c1ncn2[C@@H]1O[C@@H]2COP(=O)(O)O[C@H]2[C@H]1OC(=O)CCC`, in test [9], the outcome was inactive.

As for `O=S(=O)(O)c1ccc2c(N=Nc3ccc(S(=O)(=O)O)c4ccccc34)c(O)c(S(=O)(=O)O)cc2c1`, in the test with Furin (Homo sapiens), the Potency result is “inactive”. The Potency in [10] is 31.2 µM (active); in [1], 10 µM (active); in test [3], 3.16 µM (active); in test [6] it was 63.1 µM (active) and 79.4 µM (active); in [7] it was 15.8 µM (active) and 12.6 µM (active). In addition, the result in test [11] was inactive.

On to `CC1(C)CCC(C)(C)c2cc3c(cc21)Sc1ccccc1N=C3c1ccc(C(=O)O)cc1`, for which the Potency was 7.84 µM (active) in test [5]; 1.56 µM (active) in test [1]; 2.51 µM (active) in test [2]; 2.24 µM (active) in test [4]; 1.75 µM (active) in [3]; 8.91 µM (active) in [6]. Also, the Potency in test [7] is 4.47 µM (active). Moreover, the call in [8] was inactive.

On to `CC(C)(O)C1CC=C(C(=O)OCC2OC(Oc3c(O)cc(C(=O)O)cc3O)C(O)C(O)C2O)CC1` (stereo not given), for which the Potency entry in test [5] and in test [2] was “inactive” throughout. For the same compound, in test [3], the Potency is 7.64 µM (active). For the same compound, in [8], the compound was called inactive.
